A selection: hits, their analogues and other compounds. The true share with any hit is near 4.9%.
dFosB activator: enhances mouse delta FosB homodimer DNA binding; P13346; activation, % at 25 µM; 340,000 compounds, 0.99% hits; AID 493131; purified delta FosB, TAMRA-CDK5 oligo fluorescence polarization; percent of positive-control signal above neutral wells;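 active = mean activation above about 17%, with every replicate also reaching it, limit read from the data, passing the limit was not always enough; inconclusive = only one of the two conditions met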
Target sequence (P13346 whole entry, looked up): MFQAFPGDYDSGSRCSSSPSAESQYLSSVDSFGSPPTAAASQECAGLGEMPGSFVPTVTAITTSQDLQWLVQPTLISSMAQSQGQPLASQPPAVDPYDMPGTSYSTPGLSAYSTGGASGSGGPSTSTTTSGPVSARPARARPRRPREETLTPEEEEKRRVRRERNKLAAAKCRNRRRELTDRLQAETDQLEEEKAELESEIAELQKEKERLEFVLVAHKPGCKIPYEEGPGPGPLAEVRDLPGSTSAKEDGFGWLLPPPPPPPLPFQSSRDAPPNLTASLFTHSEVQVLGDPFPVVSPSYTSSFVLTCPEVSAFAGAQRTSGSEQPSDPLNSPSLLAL
HSF1 inhib: HSF1 inhibition | NIH3T3-HGL HSE-luciferase, MG132-induced, luminescence 8 h; stronger effect = lower value | 300,000 compounds, 0.77% hits | activity change, negative = inhibition, % at 7.5 µM (by protocol);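 active = more than half of replicate wells show activity change below -50%, luminescence cut by over half; inconclusive = some wells, but at most half, below -50%; inactive = no replicate well below -50%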;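 also: luciferase reports HSF-1 transcriptional activity via heat shock element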
HSP90 inh: inhibitors of HSP90 luciferase refolding in rabbit reticulocyte lysate | luciferase refolding luminescence, 3 h | inhibition, % at 5.6 µM | 290,000 compounds, 0.91% hits | AID 1789;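 active = inhibition above the screen-wide mean plus 3 SD, computed separately per campaign, cut at about 16% in these data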;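 also: inhibitors lower the luminescence because luciferase stays unfolded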
HSF1 activator: increases HSF-1 driven luciferase reporter signal; NIH3T3-HGL HSF-1 luciferase reporter, MG132, 8 h; 100% = twice DMSO control signal; 300,000 compounds, 1.7% hits; activation, % at 9 µM; AID 504408;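 active = mean replicate activation of at least 50% with a set share of replicates each reaching 50%; inconclusive = only one of those two conditions met; inactive = mean below 50% and too few replicates reaching it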
MPTP inh: blocks calcium-induced mitochondrial swelling. isolated mouse mitochondria, Ca2+ swelling absorbance, 30 min. inhibition, % at 10 µM. 360,000 compounds, 1.4% hits. AID 602449;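 active = inhibition of 50% or more, scaled per plate between neutral and stimulator controls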
Platelet DG rel: modulates dense granule release in human platelets. human platelet-rich plasma, SFLLRN dense granule ATP release, luminescence. inhibition, %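 (compounds screened at 7.5 µM in platelet-rich plasma)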. 300,000 compounds, 0.22% hits. AID 1663;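 active = mean replicate score, as percent of positive control, at or above 50; inconclusive = mean below 50 but at least one replicate at or above 50; inactive = mean and every replicate below 50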
MPTP counter: mitochondrial membrane potential, counter-screen. shares compounds with MPTP inh. isolated mitochondria, Rhodamine 123 fluorescence. inhibition, % at 10 µM. 5,000 compounds, 78% hits; in the data active = inhibition above about 22%
MPTP swell DR: dose response confirmation of mitochondrial permeability transition pore inhibitors; shares compounds with MPTP inh; isolated mitochondria swelling, absorbance; IC50, µM; 780 compounds, 58% hits; AID 651561; in the data active = IC50 below about 20 µM
MPTP counter DR: MPTP inhibitor counter-screen activity, dose response | shares compounds with MPTP inh | isolated mitochondria counterscreen, fluorescence read-out | IC50, µM | 780 compounds, 49% hits; in the data active = IC50 below about 80 µM
Numbers stand for hits; 0 = inactive; ? = inconclusive; - = not tested or not shown; + = active, no number.

SMILES	dFosB activator	HSF1 inhib	HSP90 inh	HSF1 activator	MPTP inh	Platelet DG rel	MPTP counter	others
O=C(N/N=C/c1cc([N+](=O)[O-])ccc1O)C12CC3CC(CC(C3)C1)C2	0	0	0	0	78	0	54
FC(F)(F)c1cccc(Nc2cc(-c3ccccc3)nc3ncnn23)c1	0	0	0	0	0	0	-
COc1cccc(CNCC(O)COc2ccc(C(=O)c3ccccc3)cc2)c1 (stereo unspecified)	0	0	0	0	84	0	0	MPTP swell DR=0;MPTP counter DR=51
S=C(Nc1ccc(Br)cc1)N1CCn2cccc2C1c1cccnc1 (stereo unspecified)	0	0	0	0	97	0	92
CC(=O)c1c(C)nc2ccccc2c1N	0	0	0	0	0	0	-
Cc1nn(-c2ccc(NC(=O)c3ccncc3)cc2)c(C)c1Cl	0	0	0	0	80	0	79
COc1cc(NC(=O)c2cccs2)c(C(=O)OCC(=O)c2cc(C)n(-c3ccccc3)c2C)cc1OC	0	0	0	0	0	0	-
CN(c1ccccc1)S(=O)(=O)c1ccc(C(=O)OCC(=O)NCc2ccco2)cc1	0	0	0	0	0	0	-
CN1CCN(c2ccc(NC(=S)NC(=O)c3cccc4c(Cl)cccc34)cc2)CC1	49	0	0	0	91	0	0
O=C1C=C(c2ccccc2Oc2ccccc2)C[C@@H](c2ccc(F)cc2)C1	-	-	-	-	0	-	-
COc1ccc(CC(NC(C)=O)C(=O)N2CCN(C(=O)Nc3ccc(Cl)cc3)CC2)cc1OC (stereo unspecified)	0	-	0	-	55	-	73
Cc1cccc(C(=O)NNC2=C(C(=O)C(F)(F)F)CCC2)c1O	0	0	0	0	93	0	92
CN(C)NC(=O)c1ccsc1NC(=O)c1ccc(S(=O)(=O)N2CCCC2)cc1	0	0	0	0	0	0	-
Cc1ccc(NC(=O)c2noc3c2CCc2ccccc2-3)cc1	0	0	0	?	0	0	-
Cc1ccc(NC(=S)Nc2ccc(Cl)c(Cl)c2)c(OC(F)F)c1	0	0	0	0	100.3	0	90.5
COc1ccc(CC(=O)Nc2cccc(S(=O)(=O)N3CCCCCC3)c2)cc1OC	0	0	0	0	87.1	0	80.9
CCOc1ccc(C(=O)Oc2cc(C)[nH]c(=O)c2[N+](=O)[O-])cc1OCC	0	0	0	0	0	0	-
CC(C)(C)c1ccc(OCC(=O)Nc2ccncc2)cc1	0	0	0	0	104.9	0	73.9
Cc1[nH]n(-c2ccccc2)c(=O)c1C=NCc1ccncc1	0	0	0	0	0	0	-
Cc1ccccc1S(=O)(=O)NC(=O)C1(C)CCN1C(=O)C1(c2ccccc2)CC1 (stereo unspecified)	-	-	-	-	0	-	-
Cc1cc(C)n2nc(SC(C)C(=O)N3CCOCC3)nc2n1 (stereo unspecified)	0	-	-	-	0	-	-
COc1ccc(NC(=O)CN(c2ccc(OC)cc2)S(=O)(=O)c2c(C)nn(C)c2C)cc1	0	0	0	0	0	0	-
O=C(NC(NNc1ccc([N+](=O)[O-])cc1)(C(F)(F)F)C(F)(F)F)c1ccc(F)cc1	0	0	0	0	100.3	0	88.2
O=S(=O)(c1ccccc1)c1nc(Nc2cccc(O)c2)sc1Cl	0	0	0	0	54	0	39
CCN(CC)CCn1c(NC(=O)c2ccc(C(F)(F)F)cc2)nc2ccccc21	0	-	0	-	0	0	-
SMILES	dFosB activator	HSF1 inhib	HSP90 inh	HSF1 activator	MPTP inh	Platelet DG rel	MPTP counter	others
O=C(CSc1ccc2ccccc2c1)Nc1ccncc1	0	0	0	0	84.1	0	86.3
O=C(NC(=S)Nc1nc(-c2cccc([N+](=O)[O-])c2)cs1)c1cc(Cl)ccc1Cl	0	0	0	0	57	0	0	MPTP swell DR=19;MPTP counter DR=<2.5
CC(=O)c1cccc(Nc2nc(-c3cccc([N+](=O)[O-])c3)cs2)c1	0	0	0	0	94	0	76
CC(C)(C)CC(C)(C)c1ccc(O)c(Cc2ccc(Cl)cc2Cl)c1	0	-	-	-	95	-	0	MPTP swell DR=0;MPTP counter DR=6.4
CC1CCC(NC(=O)c2cc3ccccc3cc2O)CC1 (stereo unspecified)	0	-	-	-	87	-	94
O=C(COC(=O)/C=C/c1cccc(C(F)(F)F)c1)Nc1cccc2ccccc12	0	0	0	0	0	0	-
COc1ccc(S(=O)(=O)N2CCC(O)(c3ccc(Cl)cc3)CC2)cc1	0	0	0	0	0	0	-
O=c1cc(C(F)(F)F)[nH]c2c(C(F)(F)F)cccc12	0	0	0	0	64	0	98
CC(C)(C)c1ccc(C(=O)NCc2ccccc2)cc1	0	0	0	0	0	0	-
Cc1nn(C)c(C)c1NC(=O)Nc1cccc(C(F)(F)F)c1	0	0	0	0	72	0	54
CCC1(c2ccc(Cl)cc2)NC(=O)N(CC(=O)NC2CCCC(C)C2C)C1=O (stereo unspecified)	0	-	-	-	0	-	-
O=C(Nc1nc(OCC(F)(F)F)cnc1/C=C\c1ccccc1)c1ccccc1	-	-	-	-	0	-	-
COc1ccc(OC)c(NC(=O)CSc2ncccn2)c1	0	0	0	0	0	0	-
Cc1ccc(CN2CCN(Cc3ccc4cc(F)ccc4n3)CC2CCO)o1 (stereo unspecified)	0	0	0	0	0	0	-
CCc1cccc(NC(=O)Nc2cccs2)c1	0	0	0	133	79	0	99
CCCc1c(NC(=O)Nc2ccc(Cl)cc2Cl)cnn1-c1ccccc1	?	0	0	0	83	0	76
Cc1ccc(/C=N/N2C(=S)SC(C)(C)C2N(O)C(=O)Nc2ccc([N+](=O)[O-])cc2)cc1 (stereo unspecified)	?	0	0	0	91.3	0	86.7
CC(C)(C)c1cnnn1-c1ccc(/C=N/Nc2ccc([N+](=O)[O-])cc2)cc1	0	0	0	0	73.5	0	68.3
O=S(=O)(Nc1cc2nc3ccccc3nc2n1Cc1ccccc1)c1ccc(Cl)cc1	0	0	0	114	58	0	36
O=[N+]([O-])c1ccc(NN=C(Oc2ccccc2)c2ccc([N+](=O)[O-])cc2)cc1	-	-	-	-	0	-	-
COc1ccc(OCCOCCN2CCc3ccccc3C2)cc1	0	0	0	0	0	0	-
COc1ccc(C2=Nn3c(C)nnc3SC2)cc1	0	0	0	0	0	0	-
Cc1ccc(S(=O)(=O)N(C)C)cc1NC(=S)NC12CC3CC(CC(C3)C1)C2	0	0	0	0	65	0	84
CC(O)CNCCCOc1ccc(Cl)cc1C(C)(C)C (stereo unspecified)	0	-66	0	0	74	0	0	MPTP swell DR=5;MPTP counter DR=0
Cc1ccc(NC(=S)NC(C)CCc2ccccc2)cc1C (stereo unspecified)	0	0	0	0	86	0	97
Cc1ccc2[nH]c(=O)c(CN(CCCN(C)C)C(=S)NCCc3ccccc3)cc2c1	0	0	0	0	85.7	0	0	MPTP swell DR=11.9;MPTP counter DR=0

Assay outcomes: PubChem BioAssay, several laboratories
